Assay results from PubChem BioAssay (NCATS).
Inconclusive results are not listed. Unmarked numbers belong to inactive results. The source made the active and inactive calls. Calls come from the whole dose curve; as a rule, active = well fitted inhibition curve with a large enough effect; inconclusive = small, poorly fitted or top-dose-only effect; inactive = flat fitted curve, though single readings scatter. Numbered stars: 1 amine (or outer) side, 2 acyl side, 3 side chain; on linkers, the order of the positions; unused ones are H or OH. Bridge positions count the residues as written; N and C are the ends. Square brackets hold non-standard residues; d marks the D form. Peptide text beside a SMILES is read from it. * marks the point of attachment. ξ: configuration not given here. ΔAla(E,3-NHCONH2) = NC(=O)N/C=C(/N)C(=O)O; X1 = NC1=NCCC(C(N[*:1])C(=O)[*:2])N1; ξβ3hOrn = NCCCC(N)CC(=O)*; Dap = NC[CH](N)C(=O)O

target: Ubiquitin carboxyl-terminal hydrolase 1 (Homo sapiens) (UniProt O94782); assay: Inhibitors of USP1/UAF1: Pilot qHTS (AID 504865); settings: purified USP1/UAF1, Ub-rhodamine cleavage fluorescence; series mostly up to 114 µM; activity change, negative = inhibition: at the top concentration;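 note: rhodamine fluorescence freed from ubiquitin-rhodamine substrate followed over time; top concentration of the series differs between compounds; nearly all actives have a fitted effect of over 35% in size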
Sequence (O94782 whole entry, looked up): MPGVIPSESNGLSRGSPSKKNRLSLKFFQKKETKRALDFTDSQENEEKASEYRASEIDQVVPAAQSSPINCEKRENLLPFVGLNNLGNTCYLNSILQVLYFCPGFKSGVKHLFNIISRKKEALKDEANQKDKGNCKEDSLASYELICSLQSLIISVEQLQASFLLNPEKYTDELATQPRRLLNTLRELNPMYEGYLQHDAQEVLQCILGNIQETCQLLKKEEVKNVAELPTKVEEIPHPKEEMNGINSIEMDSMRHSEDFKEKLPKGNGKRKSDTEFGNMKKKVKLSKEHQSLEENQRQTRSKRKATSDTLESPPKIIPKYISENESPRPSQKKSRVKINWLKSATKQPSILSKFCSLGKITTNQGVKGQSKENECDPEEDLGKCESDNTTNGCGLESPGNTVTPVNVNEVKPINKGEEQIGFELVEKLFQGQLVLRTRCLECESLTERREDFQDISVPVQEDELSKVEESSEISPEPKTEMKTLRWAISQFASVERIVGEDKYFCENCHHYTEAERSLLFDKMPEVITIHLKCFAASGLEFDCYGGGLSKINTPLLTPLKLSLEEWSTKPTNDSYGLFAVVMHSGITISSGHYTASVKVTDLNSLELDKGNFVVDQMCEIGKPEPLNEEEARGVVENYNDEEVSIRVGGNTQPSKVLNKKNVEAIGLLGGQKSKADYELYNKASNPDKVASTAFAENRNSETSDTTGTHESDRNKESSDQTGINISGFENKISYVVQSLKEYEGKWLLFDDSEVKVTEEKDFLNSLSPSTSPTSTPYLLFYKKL
Description: Deubiquitinating enzymes (DUBs) are a class of enzymes that can cleave isopeptide bond formed between the C-terminal carboxylate of ubiquitin and a lysine side-chain amino group on the target protein. Among them, ubiquitin specific proteases (USPs) constitute the largest DUB family. Human USPs are emerging as promising targets for pharmacological intervention because of their connection to a number of human diseases, including prostate, colon and breast cancer (1, 2), pediatric acute lymphoblastic leukemia (3), and familial cylindromatosis (4). The advantage of inhibiting USPs lies in the potential specificity of therapeutic intervention that can lead to better efficacy and reduce nonspecific side effects.
In a collaboration between the University of Delaware and the NIH Chemical Genomics Center, a high-throughput screen assay was developed to screen for USP1/UAF1 inhibitors. This miniaturized assay has a fluorescent read-out and is used to screen the NIH Molecular Libraries Small Molecule Repository (MLSMR) in order to identify a small molecule that inhibits USP1.
NIH Chemical Genomics Center [NCGC]
NIH Molecular Libraries Probe Centers Network [MLPCN]
Assay Submitter (PI): Zhihao Zhuang, University of Delaware
1. Priolo, C., et al. (2006) The isopeptidase USP2a protects human prostate cancer from apoptosis. Cancer Res 66, 8625-8632
2. Popov, N., et al. (2007) The ubiquitin-specific protease USP28 is required for MYC stability. Nat Cell Biol 9, 765-774
3. De Pitta, C., et al. (2005) A leukemia-enriched cDNA microarray platform identifies new transcripts with relevance to the biology of pediatric acute lymphoblastic leukemia. Haematologica 90, 890-898
4. Kovalenko, A., et al. (2003) The tumour suppressor CYLD negatively regulates NF-kappaB signalling by deubiquitination. Nature 424, 801-805
3 microliters of reagents (buffer in columns 3 and 4 as negative control and 1nM USP1/UAF1 complex in columns 1, 2, and 5-48) are dispensed into Greiner black solid bottom 1536-well assay plates. Compounds are then transferred via Kalypsys pin tool equipped with 1536-pin array (10nl slotted pins, V&P Scientific, San Diego, CA). Following an incubation step of 15 min at room temperature, 1ul of Ub-Rho substrate (150nM final concentration) is added to initiate the reaction. The plates are immediately centrifuged at 1000 rpm for 15 seconds, and subsequently transferred to a ViewLux high-throughput CCD imager (PerkinElmer) wherein kinetic measurements of fluorescence are acquired using 480 nm excitation/540 nm emission filter set (6 reads every 60 seconds, see Table 1). All reagents are diluted in an assay buffer consisting of 50mM HEPES (pH 7.8), 0.5mM EDTA, 0.1 mg/ml BSA, 1mM TCEP, and 0.01% Tween-20.
% is set by controls: 0 for no effect and ±100 for the full control effect.

Compound | activity change, negative = inhibition | Potency
CC(=O)[C@@H]1CC[C@@H]2[C@@H]3C[C@H](C)C4=CC(=O)CC[C@@]4(C)[C@H]3[C@H](O)C[C@]21C | -3.66% [at 54.9 µM] | 
C[N+](C)(C)CCOP(=O)([O-])OP(=O)(O)OCC1OC(n2ccc(N)nc2=O)C(O)C1O (stereo not given) | -4.95% | 
C=CCSCC(N)C(=O)O (stereo not given) | -2.69% | 
NCCCC(N)CC(=O)NCC1NC(=O)C(CO)NC(=O)C(N)CNC(=O)C(C2CCN=C(N)N2)NC(=O)/C(=C\NC(N)=O)NC1=O (stereo not drawn) (H-[Dap]S[Dap](ξβ3hOrn)[ΔAla(E,3-NHCONH2)][X1]; lactam 1-C; configuration not given here) | -13.1% | 
C[C@@]12CCC(O)C[C@H]1CCc1ccccc12 (stereo not given in full) | -7.8% | 
CCC(CO)NCCNC(CC)CO (stereo not given) | -11.5% | 
CC(C)/C(O)=C1/C(=O)OC(c2ccoc2)[C@@]2(C)C(O)C(O)[C@@]34OC5(C)OC67CC(C)(C(O)[C@@]6(O)C(O)[C@@]3(O5)C12)C(CC(=O)O)[C@@]74C (stereo not given in full) | -9.45% | 
CCCC1CC(C(=O)N[C@H](C(C)O)C2OC(SC)[C@@H](O)C(O)C2O)N(C)C1 (stereo not given in full) | -9.54% | 
CCOC(=O)C(CCc1ccccc1)NC(C)C(=O)N1CCCC1C(=O)O (stereo not given) | -7.91% | 
CC(C)=CCOc1cc2oc(=O)ccc2cc1O | -13.1% | 
NCC1OC(OC2C(N)CC(N)[C@@H](O)[C@@H]2OC2O[C@H](CO)[C@@H](O[C@@H]3OC(CN)C(O)C(O)C3N)C2O)C(N)C(O)C1O (stereo not given in full) | -8.32% | 
Cc1ccnc(N)c1 | -7.12% | 
CCCCCC1C(=O)CCC1CC(=O)O (stereo not given) | -5.81% | 
COC(=O)C(Cc1ccccc1)NC(=O)C(N)CC(=O)O (stereo not drawn) (H-Asp-Phe-OMe; configuration not given here) | -11% | 
NS(=O)(=O)c1cc2c(cc1Cl)N[C@@H](CC1CCCC1)NS2(=O)=O | -5.27% [at 54.9 µM] | 
Cc1c(O)cc(O)c2c(=O)c(-c3ccc(O)cc3)coc12 | -6.67% | 
CC(=O)N(C[C@@H](C)C(=O)O)c1c(I)cc(I)c(N)c1I | -5.39% [at 54.9 µM] | 
CC1C(O)CC2C(C(=O)O)=CO[C@@H](O[C@H]3OC(CO)C(O)C(O)C3O)C21 (stereo not given in full) | -5% | 
C[C@@]12CCC(=O)C=C1C=CC1C2CC[C@]2(C)C1CC[C@@]21CCC(=O)O1 (stereo not given in full) | -4.77% | 
CC(=O)OC1C[C@]2(C)C(C(C)=O)CCC2C2CCC3=CC(=O)CC[C@@]3(C)C12 (stereo not given in full) | -5.98% | 

Compound | activity change, negative = inhibition | Potency
CC(C)=CC1C(C(=O)O)C1(C)C (stereo not given) | -13.2% | 
COc1ccc(C2CC(=O)c3c(O)cc(O[C@H]4OC(COC5OC(C)C(O)C(O)[C@@H]5O)C(O)C(O)C4O)cc3O2)cc1O (stereo not given in full) | 1.44% | 
COC(=O)Oc1ccccc1C(=O)O | 2.65% | 
C[C@]12C=CC(=O)C=C1CCC1C2C(=O)C[C@]2(C)C1CC[C@]2(O)C(=O)CO (stereo not given in full) | -9.78% | 
C[C@@H]1O[C@H](O[C@@H]2[C@@H](Oc3cc(O)c4c(c3)O[C@H](c3ccc(O)cc3)CC4=O)O[C@@H](CO)[C@@H](O)[C@H]2O)[C@@H](O)[C@H](O)[C@@H]1O | -11.8% [at 54.9 µM] | 
CO[C@]1(NC(=O)[C@H](C(=O)O)c2ccc(O)cc2)C(=O)N2C(C(=O)O)=C(CSc3nnnn3C)CO[C@H]21 | 1.3% [at 54.9 µM] | 
CC1(C)OC2CC(=O)OC[C@@]23C1CC(=O)[C@]1(C)C3CC[C@@]2(C)C(c3ccoc3)OC(=O)C3O[C@@]321 (stereo not given in full) | -5.7% | 
CC(=O)OC1CC[C@@]2(C)C(CC[C@@]3(C)C2CC=C2C4CC(C)(C)CC[C@]4(C(=O)O)CC[C@@]23C)C1(C)C (stereo not given in full) | -9.74% | 
C[C@]12CCC(=O)C=C1CCC1C2C(O)C[C@]2(C)C1CC[C@]2(O)C(=O)CO (stereo not given in full) | -7.62% | 
C=C1C(C2(C)C=CC(=O)C(C)(C)C2CC(=O)OC)CC[C@@]2(C)C(c3ccoc3)OC(=O)C3OC132 (stereo not given in full) | -5.85% | 
O=C1O[C@@H]([C@@H](O)CO)[C@@H](O)[C@H]1O |  | inactive
C=C1C(=O)OC2CC1C(OC(C)=O)CC(C)=CCCC(C)=CCC[C@@]2(C)O (stereo not given in full) | -10.8% | 
COc1ccc(C[C@@](C)(N)C(=O)O)cc1OC | -0.473% [at 54.9 µM] | 
CC(=O)OCCC(C)CCC=C(C)C (stereo not given) | -8.71% | 
CC(=O)c1cc2ccccc2oc1=O | 9.61% [at 54.9 µM] | 
Nc1nc2c(c(=O)[nH]1)N(C=O)C(CNc1ccc(C(=O)NC(CCC(=O)O)C(=O)O)cc1)CN2 (stereo not given) | -8.89% | 
CC(=O)[C@H]1CC[C@@H]2[C@H]3CC=C4C[C@@H](O)CC[C@]4(C)[C@H]3CC[C@]12C | -14.2% [at 54.9 µM] | 
O=c1cc(-c2ccc(O)c(O)c2)oc2ccccc12 | -11.8% | 
C[C@]12CCC3c4ccc(OC(=O)c5ccccc5)cc4CCC3C1CCC2=O (stereo not given in full) | -10.9% | 
CC(=O)N(C[C@@H](O)CO)c1c(I)c(C(=O)NC[C@@H](O)CO)c(I)c(C(=O)NC[C@@H](O)CO)c1I | -6.73% [at 54.9 µM] | 
